From paper PMC5540273 (PLoS ONE, 2017) come the findings set out here.

For assay [1], the system named is STK36. Particulars: concentration: 1 μM, replicates: in singlicate; n = 1.
In assay [2] the test system is STK39. Particulars: concentration: 1 μM, replicates: in singlicate; n = 1.
Assay [3] deals with SYK. Particulars: n = 1.
Assay [4] concerns SgK110. Particulars: concentration: 1 μM, replicates: in singlicate; n = 1.
Assay [5] concerns T1, TAK1.
T1 construct: gene MAP3K7
The conditions noted are these: concentration: 1 μM, replicates: in singlicate; n = 1.

The subject of assay [6] is TAOK1. Particulars: concentration: 1 μM, replicates: in singlicate; n = 1.
For assay [7], the system named is TAOK2. Particulars: concentration: 1 μM, replicates: in singlicate; n = 1.
The subject of assay [8] is TAOK3. Particulars: concentration: 1 μM, replicates: in singlicate; n = 1.
Assay [9] has as its system TBK1. The conditions noted are these: concentration: 1 μM, replicates: in singlicate; n = 1.
Assay [10] concerns TEC. Particulars: concentration: 1 μM, replicates: in singlicate; n = 1.
Assay [11] deals with TESK1. Particulars: concentration: 1 μM, replicates: in singlicate; n = 1.
In assay [12] the test system is TGFBR1. The conditions noted are these: concentration: 1 μM, replicates: in singlicate; n = 1.
Assay [13] concerns TGFBR2. Particulars: concentration: 1 μM, replicates: in singlicate; n = 1.
Assay [14] has as its system TIE1. The conditions noted are these: concentration: 1 μM, replicates: in singlicate; n = 1.
Assay [15] has as its system T2, TIE2.
T2 construct: gene TEK
Particulars: concentration: 1 μM, replicates: in singlicate; n = 1.

Assay [16] has as its system TLK1. Particulars: concentration: 1 μM, replicates: in singlicate; n = 1.
Assay [17] concerns TLK2. The conditions noted are these: concentration: 1 μM, replicates: in singlicate; n = 1.
The subject of assay [18] is TNIK. The conditions noted are these: concentration: 1 μM, replicates: in singlicate; n = 1.
The subject of assay [19] is TNK1. Particulars: concentration: 1 μM, replicates: in singlicate; n = 1.
Assay [20] deals with TNK2. Particulars: concentration: 1 μM, replicates: in singlicate; n = 1.
[21] abbreviates: concentration: 1 μM, replicates: in singlicate.

Where two headings read alike, the source gives them in different places.
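Further: KINOMEscan kinase panel screen.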

For the compound `COC(=O)Nc1nc2ccc(Oc3ccc(NC(=O)Nc4cc(C(F)(F)F)ccc4F)cc3)cc2[nH]1.Cl` [GW654607], the “%Inh” value in [1] is 0%; in [2], 13%; in assay [3] (setting [21]) it was 29%; in assay [4] it was 55%; in assay [5], 94.7%; in [6] it was 0%. Besides, the “%Inh” value in [7] is on record as 0%; in [8], 6%; in assay [9] it was 0%; in [10], 0%; in [11], 0%; in [12] it was 0%. Further, the “%Inh” value in assay [13] turned out to be 7%; in assay [14], 97.7%; in assay [15], 99.7%; in assay [16], 7%; in [17], 4%; in assay [18] it was 5%. Besides, the entries for the “%Inh” value in assay [19] and in [20] were 48% and 12%, respectively.
As to `Fc1cc(Cl)ccc1Nc1ccnc2cc(-c3ccc(CN4CCOCC4)o3)ccc12` [GW560109], the “%Inh” value came out at 0% in assay [1]; 10% in assay [2]; 16% in assay [3] (setting [21]); 3% in assay [4]; 0% in assay [5]; 0% in assay [6]. Moreover, the “%Inh” value in assay [7] worked out at 0%; in assay [8], 0%; in assay [9] it was 0%; in [10] it was 76%; in assay [11], 13%; in assay [12] it was 0%. The “%Inh” value in [13] is reported as 83%; in assay [14], 13%; in [15] it was 8%; in [16], 0%; in [17] it was 0%; in assay [18], 53%. For the same compound, the “%Inh” value in assay [19] was found to be 81%; in assay [20], 82%.
Turning to `CCNc1nccc(-c2c(-c3ccc(F)cc3)ncn2C2CCN(C)CC2)n1`, the “%Inh” value in [1] was 25%; in [2], 0%; in assay [3] (setting [21]) it was 0%; in [4], 0%; in assay [5], 0%; in assay [6], 0%. Besides, the “%Inh” value was 0% in assay [7]; 0% in assay [8]; 1% in [9]; 14% in assay [10]; 0% in assay [11]; 0% in [12]. Further, the “%Inh” value in [13] was found to be 0%; in [14], 100%; in [15] it was 0%; in [16] it was 17%; in assay [17], 0%; in assay [18], 24%. Moreover, the “%Inh” value in assay [19] and in [20] was 0% in each case.
As for `Nc1ncc(-c2ccc3nccc(-c4ccncc4)c3c2)cc1S(=O)(=O)N1CCCCC1` [GSK1693850], the “%Inh” value in assay [1] amounted to 0%; in assay [2], 0%; in [3] (setting [21]), 29%; in assay [4], 0%; in assay [5] it was 14%; in assay [6], 3%. Also, the “%Inh” value in assay [7] was 0%; in [8], 5%; in assay [9], 6%; in [10], 0%; in [11] it was 20%; in [12], 0%. Also, the “%Inh” value in [13] is listed as 0%; in assay [14] it was 4%; in assay [15] it was 0%; in [16], 37%; in assay [17], 0%; in [18], 10%. For the same compound, the entries for the “%Inh” value in assay [19] and in assay [20] were 0% and 9%, respectively.
With `N#Cc1cnc2cc(-c3cnc(CNCCN4CCOCC4)s3)ccc2c1Nc1ccc(Oc2ccccc2)cc1` [GW664114], the “%Inh” value in [1] is given as 7%; in assay [2], 0%; in assay [3] (setting [21]), 82%; in assay [4], 0%; in assay [5], 12%; in assay [6], 0%. Moreover, the “%Inh” value in assay [7] is 0%; in assay [8], 0%; in assay [9], 34%; in assay [10], 88%; in [11], 6%; in [12] it was 6%. Further, the “%Inh” value in assay [13] worked out at 0%; in [14] it was 11%; in [15] it was 6%; in assay [16], 21%; in assay [17], 11%; in assay [18], 92.9%. Also, the “%Inh” value in assay [19] is on record as 99%; in assay [20], 94.6%.
As for `CC(C)(C)c1ccc(C(=O)Nc2cn3cc(-n4ccnc4)ccc3n2)cc1`, the “%Inh” value in assay [1] was 10%; in assay [2], 0%; in [3] (setting [21]), 0%; in assay [4] it was 15%; in assay [5] it was 9%; in assay [6], 0%. The “%Inh” value in assay [7] came to 0%; in assay [8], 0%; in assay [9], 24%; in assay [10] it was 0%; in [11], 0%; in [12], 0%. For the same compound, the “%Inh” value in assay [13] stood at 0%; in [14] it was 3%; in assay [15] it was 17%; in [16], 4%; in [17], 0%; in assay [18], 2%. The “%Inh” value in assay [19] and in assay [20] was 0% throughout.
Regarding `COc1ccc(C2=C(Nc3cccc(O)c3)C(=O)NC2=O)cc1` [SB-390766], the “%Inh” value is given as 100% in assay [1]; 34% in assay [2]; 0% in assay [3] (setting [21]); 100% in [4]; 0% in [5]; 0% in assay [6]. For the same compound, the “%Inh” value in assay [7] amounted to 1%; in assay [8] it was 0%; in [9] it was 0%; in assay [10], 14%; in [11] it was 12%; in assay [12] it was 20%. For the same compound, the “%Inh” value in assay [13] is given as 0%; in [14] it was 0%; in [15] it was 0%; in assay [16], 0%; in assay [17], 4%; in assay [18] it was 0%. Moreover, the “%Inh” value in assay [19] is given as 0%; in assay [20], 5%.
As for `Cc1ccc(NC(=O)c2ccnc(N3CCCCC3)c2)cc1-c1ccc(C(=O)NCC2CC2)cc1` [GW775610], the “%Inh” value is 0% in assay [1]; 15% in [2]; 0% in [3] (setting [21]); 0% in assay [4]; 0% in assay [5]; 0% in assay [6]. In addition, the “%Inh” value in assay [7] was 0%; in [8] it was 0%; in assay [9], 0%; in [10], 0%; in assay [11], 1%; in assay [12], 6%. The “%Inh” value in [13] turned out to be 0%; in [14], 0%; in assay [15] it was 0%; in assay [16] it was 100%; in assay [17] it was 0%; in assay [18], 0%. Further, the “%Inh” value in [19] and in assay [20] was 0% each time.
For `COc1cc(Nc2nccc(N3CCC(NS(=O)(=O)c4ccc(NC(C)=O)cc4)CC3)n2)cc(OC)c1OC` [GSK1379825], the “%Inh” value is reported as 62% in [1]; 0% in assay [2]; 37% in assay [3] (setting [21]); 0% in assay [4]; 0% in assay [5]; 0% in assay [6]. In addition, the “%Inh” value in assay [7] is recorded as 0%; in [8], 0%; in assay [9], 26%; in assay [10], 0%; in assay [11], 71%; in assay [12], 61%. The “%Inh” value is on record as 0% in assay [13]; 63% in assay [14]; 63% in [15]; 0% in assay [16]; 0% in assay [17]; 22% in [18]. The results for the “%Inh” value in assay [19] and in assay [20] were 6% and 76%, respectively.
Regarding `O=C(Nc1n[nH]c2nc(-c3cccc(O)c3)ccc12)C1CC1` [SB-711805], the “%Inh” value came to 14% in [1]; 4% in [2]; 40% in assay [3] (setting [21]); 0% in assay [4]; 15% in assay [5]; 88% in [6]. Further, the “%Inh” value is 12% in [7]; 34% in assay [8]; 23% in [9]; 0% in assay [10]; 0% in assay [11]; 4% in assay [12]. In addition, the “%Inh” value in [13] worked out at 87%; in assay [14], 0%; in [15], 21%; in assay [16] it was 9%; in [17] it was 100%; in assay [18], 65%. Further, the “%Inh” value worked out at 4% in assay [19] and 0% in [20].
Consider `Cc1cccc(Nc2nc(N[C@H]3CCCC[C@H]3N)ncc2C(N)=O)c1.Cl` [GSK986310], for which the “%Inh” value amounted to 58% in assay [1]; 12% in [2]; 99.4% in assay [3] (1 µM); 55% in [4]; 90.3% in assay [5]; 32% in assay [6]. For the same compound, the “%Inh” value in [7] was determined as 0%; in [8], 3%; in assay [9] it was 17%; in [10] it was 23%; in assay [11], 22%; in [12], 0%. The “%Inh” value in [13] is reported as 0%; in [14], 15%; in [15], 0%; in [16], 17%; in assay [17], 7%; in assay [18] it was 74%. Besides, the “%Inh” value in [19] worked out at 33%; in assay [20], 31%.
